Columns and labels:
[1] = biological target: Mast/stem cell growth factor receptor Kit (Homo sapiens) (UniProt P10721); conditions: at 1 µM
[2] = biological target: Mast/stem cell growth factor receptor Kit (Homo sapiens) (UniProt P10721); conditions: at 10 µM
[3] = biological target: Proto-oncogene tyrosine-protein kinase Src (Homo sapiens) (UniProt P12931); conditions: at 10 µM
[4] = biological target: Ribosomal protein S6 kinase beta-1 (Homo sapiens) (UniProt P23443); conditions: at 1 µM
[5] = biological target: Ribosomal protein S6 kinase beta-1 (Homo sapiens) (UniProt P23443); conditions: at 10 µM
[6] = biological target: T1, Serine/threonine-protein kinase NLK (Homo sapiens) (UniProt Q9UBE8); conditions: at 1 µM
T1 sequence (whole entry): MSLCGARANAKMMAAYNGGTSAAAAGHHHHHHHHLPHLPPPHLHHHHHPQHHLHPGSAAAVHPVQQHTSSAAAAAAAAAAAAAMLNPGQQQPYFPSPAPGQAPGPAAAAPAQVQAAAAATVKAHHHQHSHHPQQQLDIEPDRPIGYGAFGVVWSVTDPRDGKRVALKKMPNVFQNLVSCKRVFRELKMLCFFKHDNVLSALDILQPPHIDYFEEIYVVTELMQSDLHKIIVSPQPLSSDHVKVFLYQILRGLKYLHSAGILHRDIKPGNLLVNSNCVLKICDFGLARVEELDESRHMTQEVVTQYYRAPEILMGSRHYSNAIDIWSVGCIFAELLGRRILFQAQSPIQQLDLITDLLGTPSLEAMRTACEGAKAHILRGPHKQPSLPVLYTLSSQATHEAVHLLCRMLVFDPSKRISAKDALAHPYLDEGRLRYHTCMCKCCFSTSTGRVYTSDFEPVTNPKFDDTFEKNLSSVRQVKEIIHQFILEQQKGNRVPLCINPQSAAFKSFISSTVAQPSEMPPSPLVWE

[7] = biological target: T1, Serine/threonine-protein kinase NLK (Homo sapiens); conditions: at 10 µM
[8] = biological target: Serine/threonine-protein kinase PAK 2 (Homo sapiens) (UniProt Q13177); conditions: at 1 µM
[9] = biological target: Serine/threonine-protein kinase PAK 2 (Homo sapiens) (UniProt Q13177); conditions: at 10 µM
[10] = biological target: Serine/threonine-protein kinase mTOR (Homo sapiens) (UniProt P42345); conditions: at 1 µM
[11] = biological target: Serine/threonine-protein kinase mTOR (Homo sapiens) (UniProt P42345); conditions: at 10 µM
[12] = biological target: Serine/threonine-protein kinase mTOR (Homo sapiens) (UniProt P42345); conditions: at 1 µM; remark: listed apart in the source
[13] = biological target: Serine/threonine-protein kinase mTOR (Homo sapiens) (UniProt P42345); conditions: at 10 µM; remark: listed apart in the source
[14] = biological target: Serine/threonine-protein kinase Nek6 (Homo sapiens) (UniProt Q9HC98); conditions: at 10 µM
[15] = biological target: Proto-oncogene tyrosine-protein kinase Src (Homo sapiens) (UniProt P12931); conditions: at 1 µM
Target sequence in this assay (P12931 2-536 limits assumed): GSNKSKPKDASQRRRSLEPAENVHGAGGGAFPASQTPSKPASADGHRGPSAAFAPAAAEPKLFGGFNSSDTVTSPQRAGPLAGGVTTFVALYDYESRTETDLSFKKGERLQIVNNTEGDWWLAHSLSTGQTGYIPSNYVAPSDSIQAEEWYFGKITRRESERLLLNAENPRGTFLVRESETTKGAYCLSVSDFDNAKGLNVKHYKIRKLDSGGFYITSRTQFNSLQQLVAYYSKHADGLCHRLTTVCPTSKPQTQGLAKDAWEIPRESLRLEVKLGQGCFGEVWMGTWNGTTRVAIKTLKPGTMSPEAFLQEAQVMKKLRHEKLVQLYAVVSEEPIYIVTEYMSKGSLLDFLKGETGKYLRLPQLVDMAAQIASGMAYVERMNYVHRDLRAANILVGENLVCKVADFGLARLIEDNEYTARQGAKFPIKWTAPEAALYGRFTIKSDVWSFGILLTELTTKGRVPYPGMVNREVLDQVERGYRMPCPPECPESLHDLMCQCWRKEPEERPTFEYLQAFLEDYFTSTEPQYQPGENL

[16] = biological target: Serine/threonine-protein kinase Nek7 (Homo sapiens) (UniProt Q8TDX7); conditions: at 10 µM
[17] = biological target: T2, Eukaryotic elongation factor 2 kinase (Homo sapiens) (UniProt O00418); conditions: at 10 µM
T2 sequence (whole entry): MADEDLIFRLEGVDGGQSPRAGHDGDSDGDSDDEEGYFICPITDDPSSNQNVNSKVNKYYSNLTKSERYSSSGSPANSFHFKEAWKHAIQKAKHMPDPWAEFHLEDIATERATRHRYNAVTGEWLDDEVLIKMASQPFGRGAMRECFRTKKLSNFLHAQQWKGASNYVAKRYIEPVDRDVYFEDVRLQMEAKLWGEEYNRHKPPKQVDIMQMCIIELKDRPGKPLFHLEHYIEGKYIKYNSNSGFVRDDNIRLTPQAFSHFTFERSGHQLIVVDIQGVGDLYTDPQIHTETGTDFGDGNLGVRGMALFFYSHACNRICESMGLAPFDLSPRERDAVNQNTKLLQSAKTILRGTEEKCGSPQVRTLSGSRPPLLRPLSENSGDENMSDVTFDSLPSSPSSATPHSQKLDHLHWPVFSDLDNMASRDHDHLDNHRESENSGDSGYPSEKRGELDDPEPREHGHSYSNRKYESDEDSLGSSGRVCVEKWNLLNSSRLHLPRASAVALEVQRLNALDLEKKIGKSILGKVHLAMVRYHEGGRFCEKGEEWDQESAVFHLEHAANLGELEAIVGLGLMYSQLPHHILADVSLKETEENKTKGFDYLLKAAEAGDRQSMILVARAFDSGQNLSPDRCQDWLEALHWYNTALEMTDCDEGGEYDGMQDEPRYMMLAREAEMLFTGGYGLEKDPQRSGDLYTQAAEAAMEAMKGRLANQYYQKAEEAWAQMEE

[18] = biological target: Serine/threonine-protein kinase Nek7 (Homo sapiens) (UniProt Q8TDX7); conditions: at 1 µM
[19] = biological target: Serine/threonine-protein kinase Nek6 (Homo sapiens) (UniProt Q9HC98); conditions: at 1 µM
[20] = biological target: T2, Eukaryotic elongation factor 2 kinase (Homo sapiens); conditions: at 1 µM

Sequence of Serine/threonine-protein kinase Nek7 (Homo sapiens) (Q8TDX7 whole entry, looked up): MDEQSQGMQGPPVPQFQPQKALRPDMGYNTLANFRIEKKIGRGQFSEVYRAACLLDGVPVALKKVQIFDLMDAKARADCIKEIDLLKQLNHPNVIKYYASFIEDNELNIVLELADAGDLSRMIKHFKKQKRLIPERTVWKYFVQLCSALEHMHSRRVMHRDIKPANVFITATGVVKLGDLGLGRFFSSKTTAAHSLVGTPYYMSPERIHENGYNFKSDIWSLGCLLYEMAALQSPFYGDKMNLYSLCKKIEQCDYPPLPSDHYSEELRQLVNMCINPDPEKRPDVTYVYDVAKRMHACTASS
Sequence of Mast/stem cell growth factor receptor Kit (Homo sapiens) (P10721 whole entry): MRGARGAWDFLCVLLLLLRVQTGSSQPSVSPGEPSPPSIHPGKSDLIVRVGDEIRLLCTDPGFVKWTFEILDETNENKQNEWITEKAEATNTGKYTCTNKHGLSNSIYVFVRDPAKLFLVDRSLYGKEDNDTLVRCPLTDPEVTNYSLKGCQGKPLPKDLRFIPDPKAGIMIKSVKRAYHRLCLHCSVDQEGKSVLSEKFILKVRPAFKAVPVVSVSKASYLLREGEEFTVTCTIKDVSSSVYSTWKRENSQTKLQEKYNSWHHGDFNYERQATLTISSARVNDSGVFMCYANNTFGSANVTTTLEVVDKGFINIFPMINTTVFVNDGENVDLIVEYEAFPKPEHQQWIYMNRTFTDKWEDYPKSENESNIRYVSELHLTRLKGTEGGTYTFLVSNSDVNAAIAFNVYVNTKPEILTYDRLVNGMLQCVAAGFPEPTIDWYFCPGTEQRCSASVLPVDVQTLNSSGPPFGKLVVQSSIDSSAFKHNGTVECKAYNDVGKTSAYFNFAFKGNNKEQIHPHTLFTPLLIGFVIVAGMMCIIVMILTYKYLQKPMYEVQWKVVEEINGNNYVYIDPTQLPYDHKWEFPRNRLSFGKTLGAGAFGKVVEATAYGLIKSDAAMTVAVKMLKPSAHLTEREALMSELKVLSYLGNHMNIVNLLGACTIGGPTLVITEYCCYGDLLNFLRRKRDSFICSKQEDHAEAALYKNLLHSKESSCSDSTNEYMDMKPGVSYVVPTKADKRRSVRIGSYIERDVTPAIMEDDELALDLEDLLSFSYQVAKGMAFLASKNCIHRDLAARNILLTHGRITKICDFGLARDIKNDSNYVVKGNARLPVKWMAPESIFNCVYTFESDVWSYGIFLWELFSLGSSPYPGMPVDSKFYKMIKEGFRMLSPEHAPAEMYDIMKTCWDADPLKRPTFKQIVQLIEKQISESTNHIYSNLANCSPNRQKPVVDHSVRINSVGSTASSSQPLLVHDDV
Sequence of Serine/threonine-protein kinase PAK 2 (Homo sapiens) (Q13177 whole entry): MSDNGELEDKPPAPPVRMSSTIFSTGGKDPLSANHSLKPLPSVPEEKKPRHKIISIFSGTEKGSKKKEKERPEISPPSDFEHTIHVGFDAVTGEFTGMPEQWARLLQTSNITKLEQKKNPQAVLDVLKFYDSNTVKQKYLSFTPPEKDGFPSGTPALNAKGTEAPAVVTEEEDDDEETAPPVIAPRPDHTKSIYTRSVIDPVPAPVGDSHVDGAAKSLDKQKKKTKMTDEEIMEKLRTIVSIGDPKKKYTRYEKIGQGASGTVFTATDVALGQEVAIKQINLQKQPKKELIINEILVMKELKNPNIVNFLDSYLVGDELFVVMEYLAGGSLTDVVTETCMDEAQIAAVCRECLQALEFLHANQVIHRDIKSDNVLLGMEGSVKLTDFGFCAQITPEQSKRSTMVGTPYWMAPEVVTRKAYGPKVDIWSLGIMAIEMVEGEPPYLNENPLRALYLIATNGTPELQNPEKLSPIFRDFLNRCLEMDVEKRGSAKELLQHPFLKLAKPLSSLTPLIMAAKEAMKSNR
Sequence of Ribosomal protein S6 kinase beta-1 (Homo sapiens) (P23443 whole entry, looked up): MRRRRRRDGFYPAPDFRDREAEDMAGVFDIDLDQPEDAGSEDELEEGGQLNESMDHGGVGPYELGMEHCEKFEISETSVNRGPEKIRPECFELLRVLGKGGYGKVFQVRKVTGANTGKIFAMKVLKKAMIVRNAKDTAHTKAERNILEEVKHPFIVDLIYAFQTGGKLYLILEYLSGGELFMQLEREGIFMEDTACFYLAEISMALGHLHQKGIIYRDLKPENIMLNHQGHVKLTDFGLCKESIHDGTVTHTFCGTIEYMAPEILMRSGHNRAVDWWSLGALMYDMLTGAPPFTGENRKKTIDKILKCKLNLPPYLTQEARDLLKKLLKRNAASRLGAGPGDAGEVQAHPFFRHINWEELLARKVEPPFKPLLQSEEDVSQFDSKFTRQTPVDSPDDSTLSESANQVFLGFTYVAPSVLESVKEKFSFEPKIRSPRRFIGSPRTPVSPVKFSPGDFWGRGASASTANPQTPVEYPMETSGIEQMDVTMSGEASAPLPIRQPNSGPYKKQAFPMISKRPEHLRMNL
Sequence of Serine/threonine-protein kinase Nek6 (Homo sapiens) (Q9HC98 whole entry): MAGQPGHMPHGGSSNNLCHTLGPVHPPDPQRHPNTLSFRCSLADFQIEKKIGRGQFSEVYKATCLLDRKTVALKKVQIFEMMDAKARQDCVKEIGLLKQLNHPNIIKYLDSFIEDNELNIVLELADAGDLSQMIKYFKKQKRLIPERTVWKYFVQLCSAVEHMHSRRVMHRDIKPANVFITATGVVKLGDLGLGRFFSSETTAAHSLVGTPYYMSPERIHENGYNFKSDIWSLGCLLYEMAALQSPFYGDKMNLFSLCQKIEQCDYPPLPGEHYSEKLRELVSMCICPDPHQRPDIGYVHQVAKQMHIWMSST

SMILES	residual activity [1]	residual activity [2]	residual activity [3]	residual activity [4]	residual activity [5]	residual activity [6]	residual activity [7]	residual activity [8]	residual activity [9]	residual activity [10]	residual activity [11]	residual activity [12]	residual activity [13]	residual activity [14]	residual activity [15]	residual activity [16]	residual activity [17]	residual activity [18]	residual activity [19]	residual activity [20]
Cn1sc(=O)n(Cc2ccccc2)c1=O	100%	85%	92%	67%	57%	82%	92%	97%	91%	–	–	–	–	–	–	–	–	–	–	–
COc1ccc2c(c1)c(C1=C(c3c[nH]c4ccccc34)C(=O)NC1=O)cn2CCCN(C)C	109%	81%	–	22%	2%	–	–	–	–	113%	111%	113%	100%	107%	–	–	–	–	–	–
O=C(Nc1ccc(Cl)cc1)c1ccccc1NCc1ccncc1	17%	-1%	–	135%	–	–	–	–	–	–	–	–	69%	–	78%	120% (inactive)	–	–	–	–
Cc1cc(C)c(/C=C2\C(=O)Nc3ccccc32)[nH]1	11%	1%	–	–	–	–	–	–	–	–	–	–	–	–	–	–	105%	101% (inactive)	–	–
O=C1C(Cl)=C(N2C(=O)CCC2=O)C(=O)c2ccccc21	101%	98%	89%	–	67%	95%	88%	101%	98%	–	–	–	78%	–	124%	96% (inactive)	–	–	–	–
CC(C)(C)n1nc(Cc2cccc3ccccc23)c2c(N)ncnc21	113%	77%	24%	118%	96%	44%	15%	98%	49%	98%	97%	120%	87%	116%	63%	–	–	90% (inactive)	94% (inactive)	–
COc1ccc(-c2cnc3c(-c4ccsc4)cnn3c2)cc1	100%	85%	–	72%	66%	–	–	–	–	–	–	–	90%	–	77%	–	–	–	–	–
CN(C)S(=O)(=O)c1ccc2c(c1)/C(=C/c1cc3c([nH]1)CCCC3)C(=O)N2	29%	28%	35%	–	–	91%	93%	–	–	–	–	–	–	114%	31%	–	–	111% (inactive)	115% (inactive)	–
CCCC(=O)Oc1ccc2[nH]c(C(=O)c3cc4ccccc4[nH]3)cc2c1	107%	89%	94%	104%	91%	90%	108%	102%	86%	100%	95%	99%	79%	–	81%	93% (inactive)	–	91% (inactive)	89% (inactive)	–
O=C1NC(=O)c2c1c1c3ccccc3[nH]c1n1cncc21	11%	10%	64%	68%	28%	89%	72%	98%	89%	75%	71%	86%	76%	90%	100%	86% (inactive)	–	100% (inactive)	98% (inactive)	–
O=C(c1ccccc1)c1ccc(N2CCOCC2)cc1O	111%	96%	93%	77%	53%	–	63%	–	–	88%	94%	96%	54%	–	87%	–	–	116% (inactive)	92% (inactive)	–
CCOC(=O)c1c(C)[nH]c(/C=C2\C(=O)Nc3ccccc32)c1C	38%	53%	–	–	–	–	–	–	–	98%	99%	–	–	–	–	–	–	–	–	–
O=C1Nc2ccc(Cl)cc2/C1=C/c1cc(Cl)c(O)c(Cl)c1	21%	6%	65%	60%	40%	47%	15%	97%	75%	51%	64%	112%	75%	–	84%	–	–	–	–	–
O=C1Cc2c([nH]c3ccc([N+](=O)[O-])cc23)-c2ccccc2N1	110%	109%	29%	106%	103%	–	–	43%	30%	120%	114%	104%	100%	118%	53%	104% (inactive)	–	106% (inactive)	115% (inactive)	–
Oc1cccc(-c2nc(N3CCOCC3)c3oc4ncccc4c3n2)c1	118%	100%	94%	68%	84%	–	–	–	–	49%	35%	-12%	7%	–	91%	96% (inactive)	–	100% (inactive)	–	–
Cn1c2ccccc2c2c3c(c4c5ccccc5n(CCC#N)c4c21)CNC3=O	113%	82%	79%	1%	4%	50%	41%	101%	–	115%	112%	72%	99%	113%	69%	80% (inactive)	116%	95% (inactive)	93% (inactive)	100% (inactive)
c1ccc(-c2cnc(Nc3ccc(OCCN4CCCC4)cc3)s2)cc1	1%	1%	29%	61%	52%	112%	56%	–	–	100%	106%	–	–	–	70%	–	–	–	–	–
O=c1cc(N2CCNCC2)oc2c(-c3ccccc3)cccc12	97%	95%	99%	69%	65%	99%	77%	98%	80%	90%	99%	76%	90%	–	94%	95% (inactive)	–	104% (inactive)	80% (inactive)	–
COc1cc2c(cc1OC)-c1n[nH]c(Nc3cccc(F)c3)c1C2	0%	0%	7%	63%	79%	54%	17%	–	–	110%	108%	–	107%	–	44%	113% (inactive)	–	–	–	–
NCCNc1ncc(C(N)=O)c(Nc2cccc(C(F)(F)F)c2)n1	112%	105%	43%	–	–	106%	81%	–	–	104%	–	117%	–	111%	70%	–	–	–	–	–
CC(C)[C@H](CO)Nc1nc(Nc2cc(N)cc(Cl)c2)c2ncn(C(C)C)c2n1	99%	89%	2%	86%	39%	–	–	–	–	98%	83%	–	72%	–	28%	–	–	–	–	–
CCN(CC)CCNC(=O)c1c(C)[nH]c(/C=C2\C(=O)Nc3ccc(Cl)cc32)c1C	-1%	0%	13%	24%	4%	–	–	–	–	–	–	–	–	–	48%	–	–	–	–	–
CCCCc1c(-c2ccc(O)cc2)[nH]c2nccnc12	98%	77%	22%	88%	54%	88%	59%	–	–	–	–	–	96%	–	61%	–	–	–	–	–
COc1cc2nccc(Oc3ccc(NC(=S)NC(=O)c4ccccc4C)cc3)c2cc1OC	28%	3%	7%	66%	61%	81%	60%	98%	87%	–	–	–	–	–	32%	91% (inactive)	–	98% (inactive)	95% (inactive)	–
O=C(c1cc2cc(O)ccc2[nH]1)c1cc2cc(O)ccc2[nH]1	33%	5%	3%	73%	18%	61%	19%	100%	83%	–	–	–	–	–	28%	–	–	–	–	–
COc1cc2ncnc(Nc3cccc(Cl)c3)c2cc1OC	103%	107%	29%	82%	59%	–	–	126%	111%	–	–	–	–	117%	58%	115% (inactive)	–	102% (inactive)	109% (inactive)	–
COc1cc2nccc(Oc3ccc(NC(=O)Nc4cc(C)on4)c(Cl)c3)c2cc1OC	3%	0%	–	76%	53%	77%	42%	–	–	–	–	–	–	–	–	103% (inactive)	–	98% (inactive)	–	–

From ChEMBL document CHEMBL2218924, “A broad activity screen in support of a chemogenomic map for kinase signalling research and drug discovery” (Biochem J, 2013)
